Laboratory results published in PubChem BioAssay (NCATS).
Several values for one entry are separate records, joined by “and”; a condition that tells them apart may be missing. Identical values can stand only once. Records with an inconclusive call do not appear. Entries that show only a call come without a potency. Where a structure was tested more than once in an assay, its records may differ in their call. Activity calls are given as the source filed them. The call rests on the fitted dose curve; in most records, active means well fitted curve in the direction sought with a large enough effect; inconclusive means small, poorly fitted or top-dose-only effect, or another doubt; inactive means no such curve, though single readings can be large; an effect the other way counts as inactive or inconclusive.

What was measured:
[1] = biological target: Thioredoxin reductase 1, cytoplasmic (Rattus norvegicus) (UniProt O89049); assay: qHTS Assay for Inhibitors of Mammalian Selenoprotein Thioredoxin Reductase 1 (TrxR1) (AID 488773); conditions: Potency: inhibition; further: nearly all actives have a fitted effect of over 40% in size; further: potency means the concentration at half of the fitted maximal effect
Chain of Thioredoxin reductase 1, cytoplasmic (Rattus norvegicus) (O89049 whole entry, looked up): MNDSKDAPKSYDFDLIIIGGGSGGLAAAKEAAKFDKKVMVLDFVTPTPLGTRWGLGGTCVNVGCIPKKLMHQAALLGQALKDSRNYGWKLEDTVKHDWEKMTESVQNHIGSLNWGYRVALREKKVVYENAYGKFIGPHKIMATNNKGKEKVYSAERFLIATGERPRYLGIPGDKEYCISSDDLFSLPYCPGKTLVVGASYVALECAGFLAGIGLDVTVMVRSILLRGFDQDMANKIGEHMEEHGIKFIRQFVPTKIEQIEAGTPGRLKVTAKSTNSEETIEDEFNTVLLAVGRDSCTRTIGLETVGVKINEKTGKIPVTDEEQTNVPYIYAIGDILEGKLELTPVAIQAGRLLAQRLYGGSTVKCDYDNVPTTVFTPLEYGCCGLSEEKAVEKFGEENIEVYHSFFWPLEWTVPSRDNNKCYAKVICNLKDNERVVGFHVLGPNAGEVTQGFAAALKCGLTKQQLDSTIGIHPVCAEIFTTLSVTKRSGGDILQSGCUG
How it was run: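 Inhibition is scored from the loss of NADPH fluorescence between first and last reads of an 8-min kinetic run. Selenite (400 uM) was the substrate, added after 15 min compound preincubation at room temperature.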

[2] = biological target: Flap endonuclease 1 (Homo sapiens) (UniProt P39748); assay: qHTS Validation Assay for the Inhibitors of Human Flap endonuclease 1 (FEN1) (AID 488816); further: potency means the concentration at half of the fitted maximal effect
Chain of Flap endonuclease 1 (Homo sapiens) (P39748 whole entry, looked up): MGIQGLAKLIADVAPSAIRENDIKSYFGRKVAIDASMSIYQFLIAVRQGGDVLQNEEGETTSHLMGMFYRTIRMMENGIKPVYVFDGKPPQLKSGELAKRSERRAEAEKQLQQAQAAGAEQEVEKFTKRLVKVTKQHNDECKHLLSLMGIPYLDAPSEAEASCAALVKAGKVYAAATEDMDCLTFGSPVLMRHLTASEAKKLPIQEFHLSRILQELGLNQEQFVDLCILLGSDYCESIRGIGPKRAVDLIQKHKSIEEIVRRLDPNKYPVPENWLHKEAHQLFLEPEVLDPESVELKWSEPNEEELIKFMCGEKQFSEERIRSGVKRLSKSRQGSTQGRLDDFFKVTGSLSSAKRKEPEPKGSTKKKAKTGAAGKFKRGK
How it was run: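 Steps: add FEN1 (10 nM reagent) or buffer only; pin compounds; hold 15 min at room temperature; start with substrate, 50 nM final; read at 0 and 15 min; correct, normalize and fit a four-parameter Hill curve.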

[3] = biological target: M-phase phosphoprotein 8 (Homo sapiens) (UniProt Q99549); assay: qHTS Validation Assay for Inhibitors for MPP8 Chromodomain Interactions with Methylated Histone Tails (AID 488949); further: nearly all actives have a fitted effect of over 55% in size; further: potency means the concentration at half of the fitted maximal effect
Chain of M-phase phosphoprotein 8 (Homo sapiens) (Q99549 whole entry, looked up): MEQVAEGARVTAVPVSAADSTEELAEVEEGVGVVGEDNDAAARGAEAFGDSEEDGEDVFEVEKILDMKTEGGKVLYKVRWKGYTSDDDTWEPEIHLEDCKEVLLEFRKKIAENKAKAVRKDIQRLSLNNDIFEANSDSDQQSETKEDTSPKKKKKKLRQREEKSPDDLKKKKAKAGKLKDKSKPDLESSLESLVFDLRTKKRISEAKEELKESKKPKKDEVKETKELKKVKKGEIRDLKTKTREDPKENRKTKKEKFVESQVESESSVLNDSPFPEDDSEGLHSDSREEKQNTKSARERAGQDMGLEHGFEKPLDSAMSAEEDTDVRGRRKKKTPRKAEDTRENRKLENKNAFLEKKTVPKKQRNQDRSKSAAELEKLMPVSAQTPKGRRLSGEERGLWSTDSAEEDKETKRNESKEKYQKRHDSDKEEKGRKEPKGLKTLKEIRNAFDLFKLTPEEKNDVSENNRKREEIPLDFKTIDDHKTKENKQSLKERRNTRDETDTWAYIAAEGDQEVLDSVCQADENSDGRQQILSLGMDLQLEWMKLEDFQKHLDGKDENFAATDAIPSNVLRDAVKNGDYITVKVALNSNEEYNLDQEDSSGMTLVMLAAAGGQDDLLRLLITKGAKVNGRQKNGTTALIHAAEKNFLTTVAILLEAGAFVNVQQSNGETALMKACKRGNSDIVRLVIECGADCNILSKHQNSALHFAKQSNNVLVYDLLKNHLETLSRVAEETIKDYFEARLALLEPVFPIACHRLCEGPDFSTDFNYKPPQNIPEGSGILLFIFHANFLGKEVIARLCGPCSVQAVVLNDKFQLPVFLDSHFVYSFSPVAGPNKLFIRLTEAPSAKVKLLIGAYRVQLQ
How it was run: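 MPP8 (50 nM) was preincubated with biotinylated H3(1-18)K9me3 peptide (50 nM) in PBS pH 7.4, 0.01% Tween-20 for 30 min at room temperature, then with compounds for 30 min; binding was detected by AlphaScreen.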

[4] = biological target: Chromobox protein homolog 1 (Homo sapiens) (UniProt P83916); assay: qHTS Validation Assay for Inhibitors of HP1-beta Chromodomain Interactions with Methylated Histone Tails (AID 488953); further: nearly all actives have a fitted effect of over 50% in size; further: potency means the concentration at half of the fitted maximal effect
Chain of Chromobox protein homolog 1 (Homo sapiens) (P83916 whole entry, looked up): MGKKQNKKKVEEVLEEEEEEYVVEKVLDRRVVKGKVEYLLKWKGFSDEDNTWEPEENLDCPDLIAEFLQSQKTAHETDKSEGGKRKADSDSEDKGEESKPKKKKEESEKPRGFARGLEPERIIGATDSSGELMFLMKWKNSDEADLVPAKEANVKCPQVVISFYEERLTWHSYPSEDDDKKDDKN
How it was run: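 AlphaScreen proximity signal from streptavidin donor and nickel chelate acceptor beads (final 10 ug/mL) after 30 min dark incubation. Compounds had 30 min at room temperature with preformed complex of 50 nM HP1-beta and 50 nM b-H3(1-18)K9me3 in PBS pH 7.4 with 0.01% Tween-20.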

[5] = biological target: Methanococcus maripaludis chaperonin (MmCpn) (UniProt Q6LX38); assay: High-Throughput Screening for Modulators of Cytosolic Chaperonin Activity: MmCpn Primary Screen (AID 488978);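 further: 50 nM MmCpn enzyme hydrolysing 30 µM ATP at 37 °C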
Chain of Methanococcus maripaludis chaperonin (MmCpn) (Q6LX38 1-543): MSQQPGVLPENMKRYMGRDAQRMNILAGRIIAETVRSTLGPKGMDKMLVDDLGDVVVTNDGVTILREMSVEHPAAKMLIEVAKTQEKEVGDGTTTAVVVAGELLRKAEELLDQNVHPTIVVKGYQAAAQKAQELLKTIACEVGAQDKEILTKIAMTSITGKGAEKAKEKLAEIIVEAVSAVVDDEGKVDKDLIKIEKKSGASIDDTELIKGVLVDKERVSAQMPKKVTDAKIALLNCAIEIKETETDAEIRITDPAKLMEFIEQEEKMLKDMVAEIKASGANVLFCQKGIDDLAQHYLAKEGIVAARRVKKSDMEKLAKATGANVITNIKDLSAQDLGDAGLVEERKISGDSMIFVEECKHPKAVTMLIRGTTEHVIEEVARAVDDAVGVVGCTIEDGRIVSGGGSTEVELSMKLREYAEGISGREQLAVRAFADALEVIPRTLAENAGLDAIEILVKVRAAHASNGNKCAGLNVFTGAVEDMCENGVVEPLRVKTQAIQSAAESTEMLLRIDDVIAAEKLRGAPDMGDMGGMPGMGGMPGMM
How it was run: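 MmCpn (50 nM final) was preincubated with compound 5 min at RT, then 30 uM ATP (final) was added and the reaction ran 10 min at 37C. ADP produced was detected by Transcreener HTRF (ex 320 nm; em 590/665 nm).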

[6] = biological target: Transient receptor potential cation channel subfamily V member 1 (Homo sapiens) (UniProt Q8NER1); assay: HTS Assay for Compounds that Act as Enhancers of the Vanilloid Receptor 1 (AID 488979)
Chain of Transient receptor potential cation channel subfamily V member 1 (Homo sapiens) (Q8NER1 whole entry, looked up): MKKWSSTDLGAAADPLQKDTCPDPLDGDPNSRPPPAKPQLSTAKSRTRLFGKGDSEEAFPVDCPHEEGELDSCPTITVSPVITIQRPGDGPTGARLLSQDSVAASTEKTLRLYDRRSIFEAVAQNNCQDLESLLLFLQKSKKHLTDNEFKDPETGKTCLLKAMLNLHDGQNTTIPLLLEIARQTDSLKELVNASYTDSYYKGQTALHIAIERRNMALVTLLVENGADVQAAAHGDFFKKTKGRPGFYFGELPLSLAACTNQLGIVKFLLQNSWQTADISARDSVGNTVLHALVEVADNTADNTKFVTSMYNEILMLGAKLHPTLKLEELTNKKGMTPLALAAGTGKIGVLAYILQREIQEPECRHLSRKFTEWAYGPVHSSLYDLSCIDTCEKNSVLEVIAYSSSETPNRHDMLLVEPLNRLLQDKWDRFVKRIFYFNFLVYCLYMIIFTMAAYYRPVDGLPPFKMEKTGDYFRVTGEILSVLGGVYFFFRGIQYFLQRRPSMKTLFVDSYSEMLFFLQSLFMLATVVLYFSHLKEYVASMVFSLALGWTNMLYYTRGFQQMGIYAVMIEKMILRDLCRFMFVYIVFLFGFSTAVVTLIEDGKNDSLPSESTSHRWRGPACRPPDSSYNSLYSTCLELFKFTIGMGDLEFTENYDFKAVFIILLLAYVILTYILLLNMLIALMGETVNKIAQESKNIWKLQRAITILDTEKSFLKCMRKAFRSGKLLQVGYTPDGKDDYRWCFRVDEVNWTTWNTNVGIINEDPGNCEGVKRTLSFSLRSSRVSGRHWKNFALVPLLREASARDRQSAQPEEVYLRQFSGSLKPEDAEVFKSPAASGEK
How it was run: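 TRPV1-expressing cells loaded with Fluo-8 calcium dye; compounds added and calcium influx read kinetically for 3 min (agonist phase), then capsaicin at EC20 added and read 2 min more for enhancement. Fluorescence ex 480/em 520 nm.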

[7] = biological target: Thyrotropin receptor (Homo sapiens) (UniProt P16473); assay: qHTS Assay for Antagonists of the Thyroid Stimulating Hormone Receptor (AID 488980); further: series mostly up to about 58 µM
Chain of Thyrotropin receptor (Homo sapiens) (P16473 whole entry, looked up): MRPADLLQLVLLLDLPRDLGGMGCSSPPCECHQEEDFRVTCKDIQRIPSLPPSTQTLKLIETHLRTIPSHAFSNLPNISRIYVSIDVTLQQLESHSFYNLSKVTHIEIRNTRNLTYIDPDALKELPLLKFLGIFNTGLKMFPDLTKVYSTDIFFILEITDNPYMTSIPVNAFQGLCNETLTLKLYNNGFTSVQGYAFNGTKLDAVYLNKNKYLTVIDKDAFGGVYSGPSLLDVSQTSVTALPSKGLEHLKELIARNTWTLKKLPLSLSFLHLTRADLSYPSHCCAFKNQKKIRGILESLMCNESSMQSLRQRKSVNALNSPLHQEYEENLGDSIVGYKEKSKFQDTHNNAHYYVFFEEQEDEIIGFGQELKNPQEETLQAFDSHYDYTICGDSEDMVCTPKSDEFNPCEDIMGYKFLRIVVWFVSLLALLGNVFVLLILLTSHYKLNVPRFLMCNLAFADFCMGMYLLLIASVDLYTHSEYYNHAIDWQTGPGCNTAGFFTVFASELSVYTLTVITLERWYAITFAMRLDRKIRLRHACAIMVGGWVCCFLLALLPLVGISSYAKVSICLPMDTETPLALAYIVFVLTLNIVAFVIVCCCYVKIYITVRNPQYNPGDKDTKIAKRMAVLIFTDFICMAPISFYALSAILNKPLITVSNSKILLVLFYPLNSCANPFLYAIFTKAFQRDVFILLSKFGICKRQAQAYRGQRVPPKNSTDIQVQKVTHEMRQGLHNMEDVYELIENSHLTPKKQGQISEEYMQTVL
How it was run: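 HEK293 cells transfected with human TSHR, suspended in HEPES-buffered HBSS with 70 uM RO 20-1724, were treated with compounds plus TSH at EC80 (4 nM final). cAMP was measured by competitive HTRF (cryptate anti-cAMP antibody, cAMP-d2 acceptor).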

[8] = biological target: D(1A) dopamine receptor (Homo sapiens) (UniProt P21728); assay: HTS Assay for Allosteric Agonists of the Human D1 Dopamine Receptor: Primary Screen for Agonists (AID 488981); further: potency means the concentration at half of the fitted maximal effect
Chain of D(1A) dopamine receptor (Homo sapiens) (P21728 whole entry, looked up): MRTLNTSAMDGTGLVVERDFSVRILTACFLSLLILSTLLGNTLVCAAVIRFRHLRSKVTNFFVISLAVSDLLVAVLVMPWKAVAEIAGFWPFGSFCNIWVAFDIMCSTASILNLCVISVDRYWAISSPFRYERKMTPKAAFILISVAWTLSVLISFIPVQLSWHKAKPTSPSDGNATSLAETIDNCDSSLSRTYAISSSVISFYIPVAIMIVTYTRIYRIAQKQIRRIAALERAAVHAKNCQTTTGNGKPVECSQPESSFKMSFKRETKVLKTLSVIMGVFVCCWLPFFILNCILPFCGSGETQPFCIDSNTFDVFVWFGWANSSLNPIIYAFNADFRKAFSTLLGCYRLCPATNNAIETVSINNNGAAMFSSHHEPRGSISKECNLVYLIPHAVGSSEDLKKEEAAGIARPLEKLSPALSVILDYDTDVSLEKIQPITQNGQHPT
How it was run: (§1)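 Tetracycline-induced HEK293 T-REx cells force-coupled to calcium signalling were incubated overnight at 30 C and dye-loaded at room temperature. Calcium flux over 180 s after compound addition flagged agonists; a further 180 s read after EC20 dopamine flagged potentiators.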

[9] = biological target: D(1A) dopamine receptor (Homo sapiens) (UniProt P21728); assay: HTS Assay for Allosteric Agonists of the Human D1 Dopamine Receptor: Primary Screen for Potentiators (AID 488982); further: potency means the concentration at half of the fitted maximal effect
How it was run: as §1

[10] = biological target: D(1A) dopamine receptor (Homo sapiens) (UniProt P21728); assay: HTS Assay for Allosteric Agonists of the Human D1 Dopamine Receptor: Primary Screen for Antagonists (AID 488983);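 further: calcium flux response to an EC80 dopamine challenge measured with no-wash dye; nearly all actives have a fitted effect of over 65% in size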; further: potency means the concentration at half of the fitted maximal effect
How it was run: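 Calcium-flux read-out in inducible HEK293 T-REx cells expressing D1, dye-loaded 30–90 min at room temperature. Kinetic reads: 180 s after compound (agonist phase), then 180 s after an EC80 dopamine challenge.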

Row | SMILES | Potency [1] | Potency [2] | Potency [3] | Potency [4] | outcome [5] | outcome [6] | outcome [7] | Potency [8] | Potency [9] | Potency [10]
1 | NNCCc1ccccc1 | inactive | inactive | inactive | inactive | inactive | inactive | inactive | inactive | inactive | inactive
2 | CC(C)C[C@H](NC(=O)[C@@H](O)[C@H](N)Cc1ccccc1)C(=O)O | inactive | inactive | inactive | inactive | inactive | inactive | inactive | inactive | inactive | inactive
3 | NS(=O)(=O)c1cc2c(cc1Cl)NC=NS2(=O)=O | inactive | inactive | inactive | inactive | inactive | inactive | inactive | inactive | inactive | inactive
4 | CCCCNc1cc(C(=O)O)cc(S(N)(=O)=O)c1Oc1ccccc1 | inactive | inactive | inactive | inactive | inactive | inactive | inactive | inactive | inactive | inactive
5 | Cc1cn[nH]c1 | inactive | inactive | inactive | inactive | inactive | inactive | inactive | inactive | inactive | inactive
6 | CC(C)(Sc1ccc(CCN(CCCCC2CCCCC2)C(=O)NC2CCCCC2)cc1)C(=O)O | inactive | inactive | 56.2 µM (active) and inactive | 56.2 µM (active) | inactive | inactive | inactive | 11.2 µM (active) | inactive | –
7 | CC(=O)Oc1ccccc1C(=O)O | inactive | inactive | inactive | inactive | inactive | inactive | inactive | inactive | inactive | inactive
8 | Cc1ccccc1C(OCCN(C)C)c1ccccc1 (configuration not stated) | inactive | inactive | inactive | inactive | inactive | inactive | inactive | inactive | inactive | inactive
9 | Cc1oncc1C(=O)Nc1ccc(C(F)(F)F)cc1 | inactive | inactive | inactive | inactive | inactive | inactive | inactive | inactive | inactive | inactive
10 | O=NN(CCCl)C(=O)NCCCl | inactive | inactive | inactive | inactive | inactive | inactive | inactive | inactive | inactive | inactive
11 | c1ccc([C@H]2CN3CCSC3=N2)cc1 | inactive | inactive | inactive | inactive | inactive | inactive | inactive | inactive | inactive | inactive
12 | CCn1cc(C(=O)O)c(=O)c2cc(F)c(N3CCNC(C)C3)c(F)c21 (configuration not stated) | inactive | inactive | inactive | inactive | inactive | inactive | inactive | inactive | inactive | inactive
13 | Nc1nc2ccc(OC(F)(F)F)cc2s1 | inactive | inactive | inactive | inactive | inactive | inactive | inactive | inactive | inactive | inactive
14 | Cn1cnc([N+](=O)[O-])c1Sc1ncnc2nc[nH]c12 | 15 µM (active) | inactive | inactive | inactive | inactive | inactive | inactive | inactive | inactive | inactive
15 | NCCc1ccc(O)c(O)c1 | inactive | 0.844 µM (active) | inactive and 1.06 µM (active) | inactive | inactive | inactive | – | – | – | –
16 | Cc1[nH]c(=O)c(C#N)cc1-c1ccncc1 | inactive | inactive | inactive | inactive | inactive | inactive | inactive | inactive | inactive | inactive
17 | N=c1nc(N2CCCCC2)cc(N)n1O | inactive | inactive | inactive | inactive | inactive | inactive | inactive | inactive | inactive | inactive
18 | O=c1n(CCCN2CCN(c3cccc(Cl)c3)CC2)nc2ccccn12 | inactive | inactive | inactive | inactive | inactive | inactive | inactive | inactive | inactive | 11.2 µM (active)
19 | Nc1ccc(S(=O)(=O)Nc2ccnn2-c2ccccc2)cc1 | inactive | inactive | inactive | inactive | inactive | inactive | inactive | inactive | inactive | inactive
20 | CCC(C)N(C)C(=O)c1cc2ccccc2c(-c2ccccc2Cl)n1 (configuration not stated) | inactive | inactive | inactive | inactive | inactive | inactive | inactive | inactive | inactive | inactive
21 | O=C1CCc2cc(OCCCCc3nnnn3C3CCCCC3)ccc2N1 | inactive | inactive | inactive | inactive | inactive | inactive | inactive | inactive | inactive | inactive
22 | O=C1CCC(N2C(=O)c3ccccc3C2=O)C(=O)N1 (configuration not stated) | inactive | inactive | inactive | inactive | inactive | inactive | inactive | inactive | inactive | inactive
23 | CCCC(CCC)C(=O)O | inactive | inactive | inactive | inactive | inactive | inactive | inactive | inactive | inactive | inactive
24 | CNC[C@H](O)c1cccc(O)c1 | inactive | inactive | inactive | inactive | inactive | inactive | inactive | inactive | inactive | –

Row | SMILES | Potency [1] | Potency [2] | Potency [3] | Potency [4] | outcome [5] | outcome [6] | outcome [7] | Potency [8] | Potency [9] | Potency [10]
25 | Clc1cccc(Cl)c1NC1=NCCN1 | inactive | inactive | inactive | inactive | inactive | inactive | inactive | inactive | inactive | inactive
26 | Cc1[nH]c(=O)c(C#N)cc1-c1ccc2nccn2c1 | inactive | inactive | inactive | inactive | inactive | inactive | inactive | inactive | – | inactive
27 | CCN(CC)CCCC(C)Nc1ccnc2cc(Cl)ccc12 (configuration not stated) | inactive | inactive | inactive | inactive | inactive | inactive | – | inactive | inactive | inactive
28 | C1COC(NC(C2CC2)C2CC2)=N1 | inactive | inactive | inactive | – | inactive | inactive | inactive | inactive | inactive | inactive
29 | Nc1ncnc2nc(-c3ccc(N4CCOCC4)nc3)cc(-c3cccc(Br)c3)c12 | – | – | inactive | – | inactive | – | – | inactive | inactive | inactive
30 | CCOC(=O)N1CCC(=C2c3ccc(Cl)cc3CCc3cccnc32)CC1 | inactive | inactive | inactive | – | inactive | inactive | – | inactive | inactive | inactive
31 | C[C@]12CCC(=O)C=C1CC[C@@H]1[C@@H]2[C@@H](O)C[C@@]2(C)[C@H]1CC[C@]2(O)C(=O)CO | inactive | inactive | inactive | inactive | inactive | – | – | inactive | inactive | inactive
32 | OC(CN1CCC(Cc2ccc(F)cc2)CC1)c1ccc(Cl)cc1 (configuration not stated) | inactive | inactive | inactive | inactive | inactive | inactive | – | – | inactive | –
33 | Cc1cccc(-c2[nH]c(C(C)(C)C)nc2-c2ccc3nccnc3c2)n1 | inactive | inactive | inactive | inactive | inactive | – | – | inactive | inactive | inactive
34 | Oc1ccc(C2CNCCc3c2cc(O)c(O)c3Cl)cc1 (configuration not stated) | – | – | inactive | 0.0067 µM (active) | inactive | inactive | inactive | – | inactive | –
35 | NC(=O)c1cnccn1 | inactive | inactive | inactive | inactive | inactive | inactive | – | inactive | inactive | inactive
36 | N[C@@H]1CONC1=O | inactive | inactive | inactive | – | inactive | inactive | inactive | inactive | inactive | inactive
37 | NC(N)=NC(=O)c1nc(Cl)c(N)nc1N | inactive | – | inactive | inactive | inactive | inactive | inactive | inactive | inactive | inactive
38 | Cc1ccc(N(CC2=NCCN2)c2cccc(O)c2)cc1 | inactive | inactive | inactive | – | inactive | inactive | inactive | inactive | inactive | –
39 | CCOC(=O)C1=C[C@]2(CC)CCCN3CCc4c(n1c1ccccc41)[C@@H]32 | inactive | inactive | inactive | – | inactive | inactive | inactive | inactive | 3.26 µM (active) | –
40 | CN1CCN(CCCN2c3ccccc3Sc3ccc(C(F)(F)F)cc32)CC1 | inactive | inactive | 20 µM (active) | 31.6 µM (active) | inactive | – | inactive | inactive | – | –
41 | O=C(O)COCCN1CCN(C(c2ccccc2)c2ccc(Cl)cc2)CC1 (configuration not stated) | inactive | inactive | inactive | inactive | inactive | – | – | inactive | inactive | inactive
42 | OC(CCN1CCCCC1)(c1ccccc1)C1CC2C=CC1C2 (configuration not stated) | inactive | inactive | inactive | inactive | inactive | – | – | inactive | inactive | inactive
43 | Nc1nc2c(ncn2COCCO)c(=O)[nH]1 | inactive | – | inactive | inactive | inactive | – | inactive | inactive | inactive | inactive
44 | NC[C@H](O)c1ccc(O)c(O)c1 | – | 2.12 µM (active) | inactive | inactive | inactive | inactive | – | 2.24 µM (active) | inactive | 2 µM (active)
45 | CC(C)NCC(O)COc1ccc(COCCOC(C)C)cc1 (configuration not stated) | inactive | inactive | inactive | – | inactive | inactive | inactive | inactive | inactive | inactive
46 | Cc1cnc(NC(=O)C2=C(O)c3ccccc3S(=O)(=O)N2C)s1 | – | – | inactive | inactive | inactive | – | – | inactive | inactive | inactive
47 | Cc1cc2c(C(C)C)c(O)c(O)c(C=O)c2c(O)c1-c1c(C)cc2c(C(C)C)c(O)c(O)c(C=O)c2c1O | – | – | – | – | inactive | – | – | – | inactive | –
